The text below walks through data of PubChem BioAssay (EPA / NIEHS).

A short description of experiment [1]: ATG_CRE_CIS: Attagene CIS-FACTORIAL HepG2 Assay for human cAMP Responsive Element (CRE) binding protein 3 (AID 2282926). Conditions: HepG2 CRE cis-reporter, Attagene multiplexed mRNA; actives raise or lower the signal. In short, it runs like this:
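Multiplexed transcription-unit reporters transfected into HepG2; 24 h dosing; RT-PCR/capillary electrophoresis fluorescence read-out; bidirectional fit vs DMSO.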

The target of experiment [2] is CCAAT/enhancer-binding protein beta (Homo sapiens) (UniProt P17676). Briefly: ATG_C_EBP_CIS: Attagene CIS-FACTORIAL HepG2 Assay for human CCAAT/Enhancer Binding Protein (C/EBP) beta (AID 2282927). Conditions: HepG2 Attagene cis-factorial transcription factor reporter; actives raise or lower the signal. In short, it runs like this:
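HepG2 transiently transfected with multiplexed reporter units under cis-regulatory promoters reporting endogenous C/EBPb activity. After 24 h exposure, reporter mRNA assayed by RT-PCR, fluorescent labelling, HpaI digestion and capillary electrophoresis; bidirectional fitting versus DMSO.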

A short description of experiment [3]: ATG_CMV_CIS: Attagene CIS-FACTORIAL HepG2 Assay for human CMV (Internal Marker) (AID 2282928).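 Note: endpoint acts as a background internal control marker rather than a target.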 Conditions: HepG2 CMV promoter reporter, transcription factor profiling; actives raise or lower the signal. The method in brief:
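CMV internal-marker background readout in transiently transfected HepG2 cells bearing cis-regulated reporter units. Reporter mRNA is measured 24 h after dosing by RT-PCR and capillary electrophoresis, with bidirectional fitting against DMSO.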

The nature of experiment [4]: ATG_DR4_LXR_CIS: Attagene CIS-FACTORIAL HepG2 Assay for human Liver X Receptor (LXR), DR4 submotif (AID 2282929). Conditions: HepG2 Attagene DR4 cis-reporter, mRNA transcription; actives raise or lower the signal. The method in brief:
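After transient transfection with multiplexed cis-promoter reporter units, HepG2 cells received test chemicals for 24 h. Reporter mRNA induction, detected by fluorescence after RT-PCR and capillary electrophoresis, was scored relative to DMSO.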

For experiment [5], the target named is Aryl hydrocarbon receptor (Homo sapiens) (UniProt P35869). Briefly: ATG_Ahr_CIS: Attagene CIS-FACTORIAL HepG2 Assay for human Aryl Hydrocarbon Receptor (Ahr) (AID 2282930). Conditions: HepG2 AhR cis-factorial reporter transcription; actives raise or lower the signal. In short, it runs like this:
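HepG2 cells transiently transfected with cis-element-driven multiplexed reporter units; endogenous AhR activity read as reporter mRNA 24 h after dosing, via RT-PCR, 6-FAM labelling, HpaI digestion and capillary electrophoresis. Bidirectional fit relative to DMSO.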

A short description of experiment [6]: ATG_AP_1_CIS: Attagene CIS-FACTORIAL HepG2 Assay for human Activator Protein 1 (AP-1) (AID 2282931). Conditions: HepG2 Attagene cis-factorial AP-1 reporter mRNA; actives raise or lower the signal. The method in brief:
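After 24 h incubation with test chemical, RNA from transfected HepG2 cells was reverse-transcribed, amplified, fluorescently labelled and digested before capillary electrophoresis. Reporters were driven by cis-regulatory promoters; activity fitted bidirectionally versus DMSO.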

Experiment [7] in a line: ATG_AP_2_CIS: Attagene CIS-FACTORIAL HepG2 Assay for human Activator Protein 2 (AP-2) (AID 2282932). Conditions: HepG2 AP-2 cis-reporter, Attagene transcription factor profiling; actives raise or lower the signal. The method in brief:
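Multiplexed mRNA reporter assay in HepG2: cis-regulated units report endogenous factor activity after 24 h treatment. Fluorescence from capillary electrophoresis of RT-PCR products gives the signal, with DMSO as baseline.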

Experiment [8] in a line: ATG_BRE_CIS: Attagene CIS-FACTORIAL HepG2 Assay for human Bone Morphogenetic Protein (BMP) Response Element (BRE) (AID 2282933). Conditions: HepG2 BMP response element reporter, Attagene transcription factor profiling; actives raise or lower the signal. The method in brief: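 After a 24 h chemical treatment, transiently transfected HepG2 cells were lysed for RNA; reporter transcripts were quantified by fluorescent RT-PCR and capillary electrophoresis, normalised to DMSO.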

Experiment [9] deals with Retinoic acid receptor alpha (Homo sapiens) (UniProt P10276). Put plainly: ATG_DR5_RAR_CIS: Attagene CIS-FACTORIAL HepG2 Assay for human Retinoic Acid Receptor Alpha (RARE), DR5 submotif (AID 2282934). Conditions: HepG2 Attagene cis-factorial RARE DR5 reporter, mRNA; actives raise or lower the signal. The method in brief:
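HepG2 cells transiently transfected with multiplexed reporter units; DR5 cis-element drives reporter through endogenous transcription factors. After 24 h dosing, reporter mRNA quantified by RT-PCR, fluorescent labeling, HpaI digestion and capillary electrophoresis; bidirectional fitting versus DMSO.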

Experiment [10] addresses Transcription factor E2F1 (Homo sapiens) (UniProt Q01094). Put plainly: ATG_E2F_CIS: Attagene CIS-FACTORIAL HepG2 Assay for human E2F Transcription Factor 1 (AID 2282935). Conditions: HepG2 Attagene cis-reporter, E2F reporter RNA transcripts; actives raise or lower the signal. The method in brief: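 Measures reporter transcript levels via RT-PCR with capillary electrophoresis detection in HepG2 cells harboring cis-regulated reporter units; 24 h post-dose; bidirectional curve fitting with DMSO as baseline.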

The nature of experiment [11]: ATG_E_Box_CIS: Attagene CIS-FACTORIAL HepG2 Assay for human Enhancer Box (E-box) (AID 2282936). Conditions: HepG2 E-box cis-reporter transcription, actives raise or lower the signal. In short, it runs like this:
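First, HepG2 cells receive multiple cis-regulated reporter constructs by transient transfection. Next, chemicals are applied for 24 h. Finally, reporter mRNA is quantified via RT-PCR and capillary electrophoresis, with DMSO as baseline.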

The nature of experiment [12]: APR_HepG2_P-H2AX_72hr: Apredica 72-hour HepG2 Assay for H2AX Phosphorylation (AID 2282916).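 Note: phospho-histone H2A.x immunostain intensity per cell marking DNA damage.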 Conditions: imaging, actives raise or lower the signal. The method in brief: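 HepG2 human liver cells were exposed for 72 hr to compounds at 0.39–200 uM (10 concentrations, duplicate per plate) in 0.5% v/v DMSO. Fixed, permeabilized cells were immunolabeled for phospho-histone H2A.x with Hoechst 33342 and imaged by HCS fluorescence; bidirectional fit versus DMSO.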

Experiment [13] is described as follows: APR_HepG2_MitoMembPot_72hr: Apredica 72-hour HepG2 Assay for Mitochondrial Membrane Potential (AID 2282917). Conditions: imaging, actives raise or lower the signal. In short, it runs like this: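 HepG2 cells dosed 72 hr with compound at 0.39–200 uM in duplicate, 0.5% v/v DMSO final. Mitochondria stained with 250 nM MitoTracker Red CMXRos for 30 min before formaldehyde fixation, imaged by high-content fluorescence; bidirectional fit versus DMSO.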

Experiment [14] can be described thus: APR_HepG2_MitoticArrest_72hr: Apredica 72-hour HepG2 Assay for Mitotic Arrest (AID 2282918). Conditions: high-content imaging, actives raise or lower the signal. The method in brief: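 High-content imaging of fixed human HepG2 cells after 72 h compound exposure (0.39–200 uM, duplicates, 0.5% DMSO); mitotic arrest scored from phospho-histone H3 and nuclear Hoechst staining relative to DMSO.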

The nature of experiment [15]: APR_HepG2_P-H2AX_24hr: Apredica 24-hour HepG2 Assay for H2AX Phosphorylation (AID 2282920). Conditions: high-content imaging, actives raise or lower the signal. In short, it runs like this: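 High-content imaging of phospho-histone H2A.x immunofluorescence, nuclei counterstained with Hoechst 33342, in fixed HepG2 cells. Compounds ran 0.39–200 uM in duplicate for 24 h, final DMSO 0.5%. Signal change fitted both directions against DMSO.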

Experiment [16] can be described thus: APR_HepG2_StressKinase_72hr: Apredica 72-hour HepG2 Assay for Stress Kinase (AID 2282921). Conditions: HepG2 stress kinase (phospho-c-Jun) imaging, actives raise or lower the signal. The method in brief:
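Cells were exposed for 72 h to ten concentrations (0.39–200 uM, duplicate) at 0.5% v/v DMSO final, then fixed with 3.7% formaldehyde, permeabilized and immunostained for phospho-c-Jun (Cy3 secondary) with Hoechst nuclear counterstain.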

Experiment [17] is described as follows: APR_HepG2_StressKinase_24hr: Apredica 24-hour HepG2 Assay for Stress Kinase (AID 2282922). Conditions: HepG2 stress kinase (phospho-c-Jun) imaging, actives raise or lower the signal. In short, it runs like this:
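HepG2 cells exposed 24 h to 0.39–200 uM compound in duplicate (0.5% v/v DMSO final). Cells fixed in 3.7% formaldehyde, permeabilized and immunostained for phospho-c-Jun; read by high-content fluorescence imaging, fitted bidirectionally against DMSO.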

Experiment [18] in a line: APR_HepG2_MitoMass_72hr: Apredica 72-hour HepG2 Assay for Mitochondrial Mass (AID 2282924).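 Note: MitoTracker Red CMXRos stain intensity per cell imaged as mitochondrial mass.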 Conditions: high-content imaging, actives raise or lower the signal. The method in brief: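 HepG2 cells dosed 72 hr at 0.39–200 uM (0.5% DMSO), in duplicate. MitoTracker Red CMXRos 250 nM loaded 30 min before formaldehyde fixation; high-content fluorescence imaging, bidirectional fit versus DMSO.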

The nature of experiment [19]: APR_HepG2_NuclearSize_72hr: Apredica 72-hour HepG2 Assay for Nuclear Size (AID 2282925). Conditions: high-content imaging, actives raise or lower the signal. In short, it runs like this:
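HepG2 cells dosed 72 h at 0.39–200 uM (10 concentrations, duplicate) in 0.5% v/v DMSO final. Fixed, Hoechst 33342-stained nuclei imaged; nuclear diameter measured by automated image analysis. Bidirectional fit versus DMSO.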

Structures are written as SMILES. “And” between values parts separate entries of the source, which are not always exact repeats. Identical values can stand only once. More than one record can exist for a structure, and the calls need not agree. The source made the active and inactive calls. Rule for the calls: active = hit-call score of the fitted dose curve at least 0.9, where 1 is the maximum; inactive = score below 0.9.

Chain of CCAAT/enhancer-binding protein beta (Homo sapiens) (P17676 whole entry, looked up): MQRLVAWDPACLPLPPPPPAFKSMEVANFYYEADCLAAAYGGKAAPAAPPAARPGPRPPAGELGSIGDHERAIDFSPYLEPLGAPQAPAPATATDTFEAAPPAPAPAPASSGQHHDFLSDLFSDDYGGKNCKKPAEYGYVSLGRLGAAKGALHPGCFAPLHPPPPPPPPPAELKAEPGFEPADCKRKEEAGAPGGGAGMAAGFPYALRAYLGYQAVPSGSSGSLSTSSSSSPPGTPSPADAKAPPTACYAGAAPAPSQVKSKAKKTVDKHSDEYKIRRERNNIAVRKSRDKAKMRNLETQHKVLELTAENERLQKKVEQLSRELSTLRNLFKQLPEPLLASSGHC
Chain of Transcription factor E2F1 (Homo sapiens) (Q01094 whole entry, looked up): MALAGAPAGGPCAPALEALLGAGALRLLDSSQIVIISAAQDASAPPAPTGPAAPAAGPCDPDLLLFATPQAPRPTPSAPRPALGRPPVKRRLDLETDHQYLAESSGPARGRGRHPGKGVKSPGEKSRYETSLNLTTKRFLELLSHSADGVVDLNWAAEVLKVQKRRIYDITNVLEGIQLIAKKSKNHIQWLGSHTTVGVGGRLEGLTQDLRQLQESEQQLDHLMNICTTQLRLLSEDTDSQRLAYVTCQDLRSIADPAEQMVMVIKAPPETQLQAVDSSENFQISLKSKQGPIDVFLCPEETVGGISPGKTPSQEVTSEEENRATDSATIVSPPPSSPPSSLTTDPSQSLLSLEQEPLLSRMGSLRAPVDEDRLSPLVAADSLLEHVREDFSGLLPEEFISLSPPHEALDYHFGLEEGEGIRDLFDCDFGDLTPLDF
Chain of Aryl hydrocarbon receptor (Homo sapiens) (P35869 whole entry, looked up): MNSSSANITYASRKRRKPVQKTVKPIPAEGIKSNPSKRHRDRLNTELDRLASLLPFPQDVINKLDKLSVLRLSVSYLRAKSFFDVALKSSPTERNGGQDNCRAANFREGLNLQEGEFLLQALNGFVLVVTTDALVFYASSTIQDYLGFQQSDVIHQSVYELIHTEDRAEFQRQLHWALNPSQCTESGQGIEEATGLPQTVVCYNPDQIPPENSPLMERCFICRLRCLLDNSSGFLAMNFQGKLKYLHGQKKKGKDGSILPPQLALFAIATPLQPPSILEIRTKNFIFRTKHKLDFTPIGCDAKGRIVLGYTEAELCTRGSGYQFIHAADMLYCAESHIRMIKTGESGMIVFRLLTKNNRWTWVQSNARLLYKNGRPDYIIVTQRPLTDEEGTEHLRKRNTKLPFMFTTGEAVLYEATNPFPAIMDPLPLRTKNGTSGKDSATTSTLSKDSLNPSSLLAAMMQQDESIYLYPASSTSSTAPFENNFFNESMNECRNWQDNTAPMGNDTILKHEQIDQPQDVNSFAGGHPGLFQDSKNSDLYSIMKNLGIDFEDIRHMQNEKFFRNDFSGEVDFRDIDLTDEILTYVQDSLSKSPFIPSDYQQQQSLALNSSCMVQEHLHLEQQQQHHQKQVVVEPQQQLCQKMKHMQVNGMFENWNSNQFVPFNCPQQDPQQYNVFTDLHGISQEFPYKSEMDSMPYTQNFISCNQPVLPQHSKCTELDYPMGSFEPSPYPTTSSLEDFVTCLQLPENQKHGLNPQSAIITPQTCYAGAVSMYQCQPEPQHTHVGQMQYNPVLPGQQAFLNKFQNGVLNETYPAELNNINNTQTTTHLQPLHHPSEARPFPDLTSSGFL
Chain of Retinoic acid receptor alpha (Homo sapiens) (P10276 whole entry, looked up): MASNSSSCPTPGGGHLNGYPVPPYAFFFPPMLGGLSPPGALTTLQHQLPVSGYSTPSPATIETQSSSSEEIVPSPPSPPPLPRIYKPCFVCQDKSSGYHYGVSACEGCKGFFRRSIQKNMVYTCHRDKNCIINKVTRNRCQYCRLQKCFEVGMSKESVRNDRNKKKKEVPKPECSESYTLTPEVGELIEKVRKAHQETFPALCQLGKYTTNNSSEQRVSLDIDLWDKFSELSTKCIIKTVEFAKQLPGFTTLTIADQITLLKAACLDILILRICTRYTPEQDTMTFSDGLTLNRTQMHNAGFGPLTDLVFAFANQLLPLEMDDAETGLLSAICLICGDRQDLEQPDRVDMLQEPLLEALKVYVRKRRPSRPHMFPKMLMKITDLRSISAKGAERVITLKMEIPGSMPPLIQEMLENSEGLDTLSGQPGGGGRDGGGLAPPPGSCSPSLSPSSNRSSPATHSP

For the molecule `Brc1ccc(Oc2c(Br)cc(Br)cc2Br)c(Br)c1`, the call in experiment [1], in [2], in experiment [3], in experiment [4], in experiment [5] and in experiment [6] was inactive. In addition, the molecule was classed as inactive in experiment [7], in experiment [8], in experiment [9], in experiment [10] and in [11].

For orientation: AC50 means the concentration at which the activity in the assay is half-maximal. `Oc1cc(Cl)c(Cl)cc1Cl`: the AC50 in experiment [12] is 42.4 µM (active); in experiment [14], 29.5 µM (active); in [15], 38.9 µM (active); in experiment [16], 51.8 µM (active); in [1], 39.7 µM (active); in [2], 46.5 µM (active). The concentration at half-maximal activity (AC50) in experiment [3] is 27.2 µM (active); in [6], 25.9 µM (active); in experiment [8], 26.8 µM (active). The molecule was called inactive in [13], in [17], in experiment [18], in experiment [19], in experiment [4] and in experiment [5]. Also, the result in [7], in [10] and in experiment [11] was inactive.

With `CC1CC(=O)O1` (centres undefined), the call in [1], in [2], in experiment [3], in experiment [4], in experiment [5] and in experiment [6] was inactive. The result in [7], in experiment [8], in experiment [9], in experiment [10] and in experiment [11] was inactive.

As for `Brc1ccc(Br)cc1`, the call in experiment [1], in [2], in experiment [3], in [4], in experiment [5] and in experiment [6] was inactive. Moreover, the outcome in experiment [7], in experiment [8], in [9], in [10] and in experiment [11] was inactive.

Regarding `O=C(CCl)NCO`, the call in experiment [1], in experiment [2], in [3], in experiment [4], in [5] and in [6] was inactive. Further, the outcome in experiment [7], in [8], in experiment [9], in experiment [10] and in experiment [11] was inactive.

On to `COC(=O)Nc1cccc(OC(=O)Nc2cccc(C)c2)c1`, for which the outcome in experiment [1], in experiment [2], in [3], in experiment [4], in experiment [5] and in experiment [6] was inactive. The call in experiment [7], in experiment [8], in experiment [9], in [10] and in [11] was inactive.

Regarding `CC(C)O.CC(C)O.OCCN(CCO)CCO.OCCN(CCO)CCO.[Ti]`, the outcome in experiment [12], in experiment [13], in experiment [14], in [15], in experiment [16] and in experiment [17] was inactive. The molecule was called inactive in experiment [18], in [19], in experiment [1], in experiment [2], in experiment [3] and in [6]. Moreover, the molecule was classed as inactive in [7], in experiment [9], in experiment [10] and in experiment [11]. For the same molecule, in experiment [8], the half-maximal activity concentration (AC50) was 6.97 µM (active).

As for `O=C/C(Cl)=C(/Cl)C(=O)O`, the molecule was classed as inactive in experiment [1], in [2], in experiment [5], in [6], in [8] and in [9]. In experiment [10], the molecule was classed as inactive. Moreover, the concentration at half-maximal activity (AC50) is 94.3 µM (active) in experiment [3], 70.7 µM (active) in [4], 61.5 µM (active) in [7] and 100 µM (active) in experiment [11].

In the case of `CN(C)C(=S)S`, the AC50 in experiment [12] is 0.242 µM (active); in experiment [14], 0.125 µM (active); in [15], 12 µM (active); in experiment [16], 1.16 µM (active); in experiment [18], 0.0391 µM (active); in [3], 26.2 µM (active). For the same molecule, the concentration at half-maximal activity (AC50) in experiment [4] is 25.5 µM (active). For the same molecule, the result in experiment [13], in experiment [17], in experiment [19], in experiment [1], in experiment [5] and in experiment [7] was inactive. Moreover, the result in experiment [8], in experiment [10] and in [11] was inactive.

Turning to `O=c1oc2ccccc2c(O)c1C(CC(O)c1ccc(-c2ccc(Br)cc2)cc1)c1ccccc1` (centres undefined), the AC50 in experiment [1] is 39 µM (active); in experiment [4], 37.6 µM (active) and 30.8 µM (active); in experiment [6], 7.97 µM (active) and 57.9 µM (active); in experiment [10], 40.6 µM (active); in [11], 54.6 µM (active). The molecule was called inactive in experiment [1], in [2], in experiment [3], in experiment [5], in experiment [8] and in experiment [10]. For the same molecule, the result in experiment [11] was inactive.
